Data taken from paper PMC4336329 (PLoS ONE, 2015).
In all, about 310,000 compounds went through this assay and about 14,000 (4.5%) showed an effect of 50% or more. The effect is printed as a negative number. This excerpt belongs to a sample that is enriched for strong results.

Target: human ether-à-go-go-related gene (hERG) potassium channel (human, UniProt Q12809)
Assay: primary screen, population patch clamp on CHO cells stably expressing hERG; higher = less effect of the substance
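Also: peak tail current of the secondary pulse compared with the same well before compound.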

Chain of human ether-à-go-go-related gene (hERG) potassium channel (Q12809 whole entry, looked up): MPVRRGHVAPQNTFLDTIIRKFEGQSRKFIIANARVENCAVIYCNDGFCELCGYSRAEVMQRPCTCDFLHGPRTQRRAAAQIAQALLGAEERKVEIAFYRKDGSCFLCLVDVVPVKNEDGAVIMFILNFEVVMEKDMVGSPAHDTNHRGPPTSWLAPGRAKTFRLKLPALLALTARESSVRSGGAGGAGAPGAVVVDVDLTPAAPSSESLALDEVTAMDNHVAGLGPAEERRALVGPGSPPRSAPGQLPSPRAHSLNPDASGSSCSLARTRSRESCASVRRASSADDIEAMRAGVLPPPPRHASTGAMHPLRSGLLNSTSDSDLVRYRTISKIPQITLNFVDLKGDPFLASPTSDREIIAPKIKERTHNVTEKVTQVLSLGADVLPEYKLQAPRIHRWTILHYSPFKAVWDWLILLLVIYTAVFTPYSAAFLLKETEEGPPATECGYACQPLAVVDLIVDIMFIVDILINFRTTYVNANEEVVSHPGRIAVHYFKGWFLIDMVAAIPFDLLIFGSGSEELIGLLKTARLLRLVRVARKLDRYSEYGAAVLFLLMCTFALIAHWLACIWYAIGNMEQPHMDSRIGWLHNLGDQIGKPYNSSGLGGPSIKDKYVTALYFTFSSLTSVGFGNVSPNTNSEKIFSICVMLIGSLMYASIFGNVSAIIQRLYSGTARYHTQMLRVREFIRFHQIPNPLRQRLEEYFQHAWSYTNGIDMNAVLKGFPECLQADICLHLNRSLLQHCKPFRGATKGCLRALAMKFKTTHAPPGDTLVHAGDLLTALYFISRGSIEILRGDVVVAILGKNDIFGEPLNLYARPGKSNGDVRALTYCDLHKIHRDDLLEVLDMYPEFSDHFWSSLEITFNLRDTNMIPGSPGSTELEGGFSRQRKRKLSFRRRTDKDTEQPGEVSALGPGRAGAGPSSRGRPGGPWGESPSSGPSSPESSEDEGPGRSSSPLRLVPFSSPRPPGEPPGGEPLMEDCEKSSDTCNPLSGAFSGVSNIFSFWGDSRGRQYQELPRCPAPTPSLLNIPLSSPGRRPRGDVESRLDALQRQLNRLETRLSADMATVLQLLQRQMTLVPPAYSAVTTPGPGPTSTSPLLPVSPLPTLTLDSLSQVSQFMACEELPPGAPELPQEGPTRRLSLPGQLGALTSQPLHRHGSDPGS

Structure (SMILES) | hERG current change (%, negative = inhibition) at 10uM
COC(=O)C1=C(c2cccc(C#N)c2)C[C@@H]2CC[C@H]1N2C(=O)N1CCC(C)CC1 | -17.1%
O=C(Nc1ccc2c(c1)OCO2)C1CCN(C(=O)c2ccc(Br)cc2)CC1 | -70.5%
COc1cc(CNCCN(C)C)c(Br)cc1OCC(=O)NCc1ccccc1 | -29.2%
COc1cccc(-c2cc(C(=O)NC3CC3)c3ccccc3n2)c1 | -51.2%
COc1ccc(S(=O)(=O)NNC(=O)c2csc(-n3nc(C)cc3C(F)(F)F)n2)cc1 | 19.9%
Cc1ccc(NC(=O)[C@H](NC(=O)[C@@H]2Cc3ccccc3CN2)c2ccccc2)c(C)c1 | -60.7%
CCC(=O)NC(=S)NNC(=O)COc1ccc(Br)cc1 | 14.4%
Cc1ccc(S(=O)(=O)N2CCOCC2)cc1NC(=O)COC(=O)CCC(=O)c1cccs1 | -13.8%
CCn1ccnc1CN1CCc2c([nH]c3ccccc23)C1C1CCCCC1 (stereo not shown) | -19.4%
CCN(CC)C(=O)CSc1nnc(-c2cccs2)n1Cc1ccco1 | -11%
N=c1c(C(=O)NCC2CCCO2)cc2c(=O)n3ccccc3nc2n1Cc1cccnc1 (stereo not shown) | -72.9%
COc1ccc(C2C3=C(CC(C)(C)CC3=O)Nc3c2c(=O)[nH]c(=O)n3Cc2ccccc2)cc1OC (stereo not shown) | -3.11%
O=C(NCCCN1CCCC1)c1ccc(CS(=O)(=O)c2ccc(Br)cc2)o1 | -16.7%
COc1cc(C)ccc1OCCCCOc1ccccc1C(C)=O | 3.3%
COc1ccc(-c2ccc(CNCc3ccccn3)o2)cc1Cl.Cl | -7.77%
O=C1c2ccccc2C(=O)N1CCCc1nc2ccccc2c(=O)n1-c1cccnc1 | -39.7%
COc1ccc(OC)c(C2Nc3ccccc3NC3=C2C(=O)CC(C)(C)C3)c1 (stereo not shown) | 15.4%
Cc1ccc([N+](=O)[O-])cc1NC(=O)CSc1nnc(C)n1CC1CCCO1 (stereo not shown) | -14.6%
CCn1cc(CN2CCC(n3nccc3NC(=O)c3cccc(F)c3)CC2)cn1 | -6.71%
CC1CCCC(C)N1CCCNC(=O)c1ccc2nc(N3CCCCC3)sc2c1 (stereo not shown) | -38%
Cc1[nH]c2ccccc2c1SCc1nnc(SCc2ccccc2)n1C | 4.6%
O=C(O)c1cccc(CSc2nnc(-c3ccc(Cl)cc3)o2)c1 | 12.5%

Structure (SMILES) | hERG current change (%, negative = inhibition) at 10uM
CN(C(=O)c1ccc(Cl)c([N+](=O)[O-])c1)C1(C)CCS(=O)(=O)C1 (stereo not shown) | -10.9%
COc1ccc(OCC(=O)Nc2nnc(C)s2)cc1 | 9.71%
CCOc1cc2c(C#N)c(N3CCNCC3)nc(N)c2c(N)n1 | 5.41%
Cl.OC(COc1c(F)cc(Br)cc1F)CN1CCOCC1 (stereo not shown) | 2.28%
CCN(CC)CCCNC(=O)c1ccc2c(Cl)c3c(nc2c1)CCCC3 | -48.7%
CCN(CC)c1nc(C(N)=O)cc(-c2ccccc2)n1 | -0.608%
Cn1c(=O)c2[nH]c(-c3ccccc3O)nc2n(C)c1=O | 23%
O=C(C[n+]1cccc2ccccc21)c1ccc(Br)cc1.[Br-] | -45.1%
COCCCNC(=O)c1cc2c(=O)n3cccc(C)c3nc2n(C(C)C)c1=N | -65.5%
COc1ccc(Cl)cc1NC(=O)CN1CCC(n2nnc3cc(F)ccc32)CC1 | -7.93%
C=CCNC(=O)CC(=O)N/N=C/c1ccc(F)cc1 | -3.54%
CCOC(=O)c1c(-c2ccc(OC)cc2)csc1NC(=O)CCN1CCOCC1 | -53.2%
COc1ccc(C)cc1NC(=O)C1CCN(C(=O)C2CC(=O)N(c3ccc(C)cc3)C2)CC1 (stereo not shown) | -23.1%
CCOC(=O)N1CCC(n2c(SCC(=O)Nc3ccccc3OC)nc3ccccc3c2=O)CC1 | -66.4%
CCNC(=O)COc1ccc(S(=O)(=O)Nc2ccccc2)cc1 | -1.85%
COc1ccc(OC)c(NC(=O)C2CC(=O)N(c3ccc(Br)cc3)C2)c1 (stereo not shown) | -33.6%
COc1ccc(C(=O)N(C)CCCC2CCCC2)cc1OC1CCN(C(C)C)CC1 | -68.4%
Cc1ccc(C(O)(COC(=O)C(C)C)COC(=O)C(C)C)c(O)c1 | 3.76%
CN1CCN(CC(=O)Nc2cc(N(C)C)nc3ccccc23)CC1.Cl | 8.25%
CC1CC1C(=O)OCc1cc(=O)n2cc(Br)ccc2n1 (stereo not shown) | -16.2%
CC1CCN(c2ccc3nnc(CCC(=O)NC(C)C)n3n2)CC1 | 2.67%
Cc1c(Cl)c(C(=O)Nc2nc3ccccc3n2CCN2CCCCC2)nn1C | -68.1%

Structure (SMILES) | hERG current change (%, negative = inhibition) at 10uM
CCOc1ccc(C(=O)N[C@H](C(=O)Nc2ccccc2OC)C(C)C)cc1 | -28.7%
CCN(C(=O)C1CCCN1S(=O)(=O)c1ccc2c(c1)n(C)c(=O)c(=O)n2C)c1ccccc1 (stereo not shown) | -3.32%
CCC1(C(=O)OC)CCc2c(cc(OC)c3ccccc23)C1=O (stereo not shown) | 3.07%
Cc1cccn2c(NCc3ccc4c(c3)OCO4)c(-c3ccc(O)cc3)nc12 | -22.6%
CN(C)S(=O)(=O)c1ccc(N2CCOCC2)c(C(=O)NCc2ccc3c(c2)OCO3)c1 | -14.7%
CCC1=Nc2cc(C(=O)O)ccc2Sc2ccccc21 | 21.2%
O=C(c1ncn(Cc2ccccc2)c1C(=O)N1CCc2ccccc2C1)N1CCc2ccccc2C1 | -30.4%
CCN1CCN(CCCN(Cc2ccco2)C(=S)Nc2ccc(Cl)c(C)c2)CC1 | -74.8%
COc1ccc(N2CC(C(=O)N/N=C/c3ccc(C)cc3)CC2=O)cc1 (stereo not shown) | -18.8%
CC1CCN(C(=O)c2[nH]cnc2C(=O)NC2CCN(C(=O)OC(C)(C)C)CC2)CC1 | 9.62%
Cc1ccccc1N1CCN(C2CCCN(C(=O)COc3ccccc3)C2)CC1 (stereo not shown) | -62.7%
CCN(CC)CCNC(=O)c1cc2c(-c3cccc(OC)c3)nn(C)c2s1 | -31.8%
CCOc1ccc(C(=O)COC(=O)CNC(=O)C2CCCCC2)cc1 | -0.0501%
CSc1nnc(-c2ccc(Cl)cc2Cl)o1 | 1.62%
O=C(NCCCN1CCOCC1)C(=O)NCc1ccco1 | -1.68%
O=C(CN1CCN(c2ccccc2F)CC1)c1ccc2cc[nH]c2c1 | -82.9%
Cc1ccc(-c2nnc(CCC(=O)NCC3C4CC5CC(C4)CC3C5)o2)s1 (stereo not shown) | -6.1%
O=C(NCc1ccc(OC(F)(F)F)cc1)c1cc(-c2ccccc2)nn1CC1CC(c2cccnc2)=NO1 (stereo not shown) | -57.4%
CCOC(=O)C1(Cc2cccc(OC)c2)CCN(Cc2cnc(C)s2)CC1 | -12.2%
C=C1CCN([C@@H](CC(C)C)C(=O)O)S(=O)(=O)c2ccccc21 | 22.6%
CC(C)CNC1=CC(=O)CC(c2ccco2)C1 (stereo not shown) | 6.11%
CSCCC(NC(=O)c1ccc(Cl)cc1Cl)C(=O)NNC(=O)c1ccncc1 (stereo not shown) | -6.73%

Structure (SMILES) | hERG current change (%, negative = inhibition) at 10uM
O=C(Nc1nc2ccc(Cl)cc2s1)c1ccc(Br)o1 | 4.25%
O=C(c1ccc(Cl)cc1)C1CCCN(Cc2cccn2-c2cccnc2)C1 (stereo not shown) | -42%
COc1cc(CNc2ccc(N3CCOCC3)cc2)cc(Br)c1OC | -23.4%
Cc1ccc(C)c2[nH]c(=O)c(C(c3nnnn3Cc3ccccc3)N3CCc4ccccc4C3)cc12 (stereo not shown) | -9.12%
CCOC(=O)C(=O)Nc1ccc(OCc2ccccc2)cc1 | 20.2%
COc1cccc(-c2ccc(NC(=O)C3CCCN(CCCn4cccn4)C3)cc2)c1 (stereo not shown) | -64.1%
Cn1cnnc1SCC(=O)Nc1ccccc1Sc1ccccc1 | -16.7%
CCc1ccc(NC(=O)C(=O)NCCN2CCN(S(C)(=O)=O)CC2)cc1 | 20.5%
COc1ccc(NC(=O)c2cc([N+](=O)[O-])ccc2O)cc1 | -57.6%
O=C(NCCCN1CCCC1=O)c1cccc(C(F)(F)F)c1 | -3%
O=C(Nc1ccccc1)N1CCN(Cc2ccccc2)CC1.O=C(O)C(=O)O | 11.9%
Cn1nc(C(=O)N2CCN(C(c3ccccc3)c3ccccc3)CC2)c2ccccc2c1=O | -35.2%
COc1cccc(NC(=S)N2CCN(c3ccc([N+](=O)[O-])cc3)CC2)c1 | -27.5%
C=CCOc1ccc(C(=O)n2cc(C(=O)OC)c3ccccc32)cc1 | 9.62%
NCC(O)CN(c1ccccc1)c1ccccc1 (stereo not shown) | 12%
C/C(=C\C(=O)N1CCc2ccccc21)C(=O)O | 18.5%
O=C(c1ccc2nc3ccc(Cl)cc3c(=O)n2c1)N1CCOCC1 | -55.3%
CCN(CC)S(=O)(=O)c1ccc2c3c(cccc13)C(=O)S2 | -18.4%
Cc1ccc(CN2CCNC(=O)C2CC(=O)NCC(F)(F)F)o1 (stereo not shown) | 14.1%
N#CCSc1nnc(COc2ccccc2)n1-c1ccccc1 | -10.7%
O=C(NCc1ccccc1)C(c1ccco1)N(C(=O)c1cnccn1)c1ccc(F)cc1 (stereo not shown) | 10.5%
CCN(CC)C(=O)c1n[nH]c(=O)c2ccccc12 | 4%
